# Source: PubChem BioAssay
# aSyn 5UTR act = Activators working through SNCA 5'UTR binding (MLPCN). alpha-synuclein 5'UTR reporter, activators screen. 300,000 compounds, 7.1% hits. activity score, % (tested at 7.5 µM), hits read low. AID 1814; in the data active = activity score below about -60%
# Active calls of the source: *. A selection follows.
SMILES,aSyn 5UTR act
Cc1cc(N)n2ncc(-c3ccccc3)c2n1,-149*
COC(=O)c1ccc2c(c1)C(C)(C)C(/C=C/c1ccc(OC)c(OC)c1OC)=[N+]2C,102
C/C(CC(C)(C)C1CCCCC1)=N\NC(N)=S,-76*
COc1cccc(/C=N/NC(=O)C(=O)Nc2ccccc2OC(F)(F)C(F)F)c1O,71
COc1ccc(C(=O)CN2C(=O)NC3(CCCCCC3)C2=O)cc1,-90*
O=[N+]([O-])c1ccccc1N/N=C/c1cc2ccccc2nc1Cl,-206*
CNC1=C(N(C(C)=O)c2ccc(Br)cc2)C(=O)c2ccccc2C1=O,111
Cc1ccc(NC2=C(Cl)C(=O)c3ccccc3C2=O)cc1,60
COc1ccccc1C(=O)Nc1cccc2cccnc12,-81*
COCc1cc(=O)n2[nH]c(-c3ccc(C)cc3)cc2n1,-128*
COc1ccc(N/C=C\C(=O)c2ccc3ccccc3c2)cc1,-212*
CCOC(=O)Cc1csc(NC(=O)c2cccs2)n1,-176*
COCCCNC(=S)NNC(=S)Nc1ccc(F)cc1F,-106*
C(=N\Nc1nc2ccccc2s1)/c1ccco1,-80*
Cc1ccc2cc(NC(=O)Cc3ccccc3)ccc2n1,-127*
CC(C)(C)Cc1nnc(NC(=O)c2ccco2)s1,-77*
Cc1nc(NC(=O)C(C)Oc2cccc(Cl)c2)sc1C(=O)N(C)C (stereo not drawn),-65*
COc1cccc(N2CCN(C(=O)c3ccc(CS(=O)c4ccc(Cl)cc4)o3)CC2)c1 (stereo not drawn),107
COc1ccccc1N1CCN(C(=O)c2c(-c3ccccc3)noc2C)CC1,-78*
Cc1csc(NC(=O)c2cccc(C)c2C)n1,-155*
CCC(=O)NCCc1nc2cc(NC(=O)c3ccccc3Cl)ccc2n1C,-78*
C/C(=N\Nc1ccc(C(=O)O)cc1)c1ccc2c(c1)Nc1ccccc1S2,-110*
COc1cccc(CCc2nc3ccccc3c(=O)n2N)c1,-68*
Cc1ccc(-c2noc(C3CCCCC3)n2)cc1,-187*
Cc1ccsc1/C=N/NC(=S)NCCc1ccccc1,-108*
SMILES,aSyn 5UTR act
N#Cc1c(NC(=O)c2cnn3cccnc23)sc2c1CCCC2,-99*
COc1ccc(OC)c(Nc2nc(NCCO)c3ccccc3n2)c1,-68*
Nc1cccc2nc3ccccc3cc12,101
CCc1ccc(NC(=S)Nc2ccc3cn[nH]c3c2)cc1,-196*
CCOc1ccc2oc(C(=O)Nc3ccc4c(c3)OCO4)c(C)c2c1,-176*
O=C(Nc1ccc(F)cc1F)c1cc(-c2ccc3c(c2)OCO3)on1,-110*
COC(=O)c1sc2nc(-c3ccco3)ccc2c1N,-236*
COc1ccc2nc(C)cc(Nc3ccc(N4CCN(C)CC4)cc3)c2c1,-87*
CCOC(=O)c1sc(NC(=O)c2ccc(Cl)s2)cc1C,-196*
CCN(CC)CCCNc1nc2cc(OC)c(OC)cc2c2nc(-c3ccccc3)nn12,-76*
O=C(COc1ccc2ccc(=O)oc2c1)c1ccccc1,-102*
Cc1nn(-c2ccccc2)c(C)c1CCC(=O)O,-107*
O=C(Nc1nc2ccccc2s1)c1ccc(F)cc1,-89*
O=C(NNc1nc2cc3c(cc2s1)OCCO3)c1ccccc1,-141*
O=C(/C=C/c1ccccc1)NCCc1ccccc1,-154*
O=C(O)[C@@H]1CCCC[C@@H]1C(=O)N1CCc2ccccc2C1CN1C(=O)c2ccccc2C1=O (stereo partly drawn),68
Cc1ccc(CNC(=O)Cc2ccc(-c3ccccc3)cc2)cc1,73
COc1cccc(/C=N/Nc2ncnc3c2ncn3Cc2ccccc2)c1O,102
COc1ccc(-c2nnc(NC(=O)c3ccc(S(=O)(=O)N4CCCc5ccccc54)cc3)o2)cc1,69
CC(C)C1CC(=O)NC(SCC(=O)Nc2ccc(Br)cc2)=C1C#N (stereo not drawn),-74*
COc1ccc(N=C2O/C(=C/c3sc(=S)n(CC4CCCO4)c3O)N=C2C#N)cc1 (stereo not drawn),-101*
CC1Oc2ccccc2C=C1/C=N/Nc1ccc(C(=O)O)cc1 (stereo not drawn),-95*
COc1ccc(-c2coc3cc(O)ccc3c2=O)cc1O,-90*
COc1ccc(-c2oc3ncn(CCN4CCOCC4)c(=N)c3c2-c2ccc(OC)cc2)cc1,74
Cc1ccc(S(=O)(=O)Nc2cccc(-c3ccc(N4CCCCCC4)nn3)c2)cc1C,-117*
SMILES,aSyn 5UTR act
Nc1ccc2nc(SCc3cccc(F)c3)sc2c1,-139*
O=C(/C=C/c1ccco1)Nc1ccccc1N1CCCC1,-80*
Cn1c(=O)c2c(nc(NCc3ccco3)n2C/C=C/c2ccccc2)n(C)c1=O,90
CC(C)(C)c1ccc(NC(=O)CSc2nnc(-c3n[nH]c4ccccc34)o2)cc1,-129*
O=C(CCl)Nc1ccc(N2CCCCCC2)cc1,-72*
Cc1ccc(CNC(=O)Nc2ccc(C)cc2)cc1,-75*
O=C(Nc1ccccc1)ON=C1CCCC1,-82*
Cc1cc(C)c(C(CC(=O)c2cccs2)C(C#N)C#N)c(C)c1 (stereo not drawn),-189*
CCCOc1cccc(C(=O)Nc2ccc3c(c2)OCCO3)c1,-62*
CCc1c(C)nc2cc(-c3ccc(OC)cc3)[nH]n2c1=O,-156*
CCOC(=O)c1cc2c(s1)-c1ccccc1CC2,-97*
O=C(COc1ccc2c(c1)OCO2)Nc1ccccc1C(F)(F)F,-114*
CN(C(=O)c1ccc(OC2CCN(CCc3ccccc3)CC2)cc1)C1CCCCC1,-125*
S=C(Nc1ccc2nccnc2c1)N1CCCC1,-87*
Cc1nc2cc(NC(=O)N3CCCCC3)ccc2n1C,-71*
COc1c(O)cc2c(c1O)C(=O)CC(c1ccccc1)O2 (stereo not drawn),-102*
O=c1oc2ccccc2cc1-c1cn2cccnc2n1,-65*
O=S(=O)(c1ccc(Cl)cc1)c1snnc1-c1ccccc1,116
CC(C)CNC(=O)c1cc(-c2ccc(Cl)c(Cl)c2)on1,-118*
CCc1nc2oc3ccccc3c(=O)c2c(=O)n1-c1ccccc1,-315*
C=CCNC(=O)c1ccc2c3n(nc2c1)-c1ccc(Cl)cc1CO3,-127*
O=c1[nH]nc(SCc2nc3ccccc3s2)n1C1CC1,-144*
Cc1ccc(N2C(=O)c3cccc4c(N)ccc(c34)C2=O)c2cccnc12,100
Cc1ccoc1C(=O)Nc1cccc2ccccc12,-92*
CCn1nc(C)c(/C=N/NC(=O)c2c[nH]c3ccccc23)c1C,-175*
SMILES,aSyn 5UTR act
COc1cc(Cl)c(C)cc1NC(=O)c1ccc2c(c1)OCO2,-84*
CCC(C)N1CC(O)=C(c2nc3ccccc3[nH]2)C1=N (stereo not drawn),-80*
CC(=O)Nc1nc2c(C)cc(NC(=O)C3CCCCC3)cc2s1,-96*
COc1cccc(C(=O)Oc2c(CN3CCOCC3)cc(Cl)c3cccnc23)c1,89
Fc1ccc(CSc2nnc3ccccn23)c(Cl)c1,-92*
COc1cccc(C(=O)Nc2nc3c(c(=O)[nH]2)CCCC3)c1,-97*
O=c1c2ccccc2nc2ccc(N3CCOCC3)nn12,-85*
COc1ccc(-n2nc3c(c2NC(=O)COc2ccccc2)CS(=O)(=O)C3)cc1,-76*
CCOc1ccc2nc(SCC(=O)N(C)C)[nH]c2c1,-92*
CCOc1ccc(C(=O)COC(=O)c2cc([N+](=O)[O-])ccc2N2CCOCC2)cc1,-115*
O=C(N/N=C/c1c(O)ccc2ccccc12)c1cccnc1,93
CC(=O)Nc1cc(C)nn1-c1nc2ccccc2s1,-178*
Cc1ccc2sc(N3CCN(C(=O)c4ccc([N+](=O)[O-])o4)CC3)nc2c1C,-76*
Cc1ccccc1C(=O)NC(CC(C)C)C(=O)OCc1cc(=O)n2cc(Br)ccc2n1 (stereo not drawn),-73*
O=C(Cc1ccccc1F)Nc1nc(-c2ccc(F)c(F)c2)cs1,-85*
